Screening results from PubChem.
ATXN2 expr inh – Primary qHTS for Inhibitors of ATXN expression; HEK-293 ATXN2-luciferase reporter, luminescence, 24 h; Potency, µM (titrated, usually from 57 µM), inactives show top-dose activity change, negative = inhibition, hits mostly inhibitors; actives 0.72% (n = 360,000); also: % is scaled to controls: 0 for no effect and ±100 for the full control effect; nearly all actives have a fitted effect of over 55% in size
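ATXN2-luciferase reporter cells (luciferase flanked by upstream and downstream ATXN2 gene portions) were treated 24 h at 37 °C with compounds at up to 57 uM. SteadyGlo luminescence gave expression; GF-AFC fluorescence gave viability.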
HttQ103 aggreg – qHTS Multiplex Assay to Identify Dual Action Probes in a Cell Model of Huntington: Aggregate Formation (GFP). PC12 HttQ103-GFP aggregates, Acumen cytometry, 40 h. Potency, µM (top dose mostly 46.1 µM), inactives show top-dose activity change, negative = inhibition, hits mostly inhibitors. AID 1688, 2009. actives 1.1% (n = 220,000); also: % is scaled to controls: 0 for no effect and ±100 for the full control effect; nearly all actives have a fitted effect of over 60% in size
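Huntingtin Q103 exon 1–GFP aggregates in induced PC12 cells (100 nM tebufenozide) were quantified by cytometry from lysates, with compounds dosed in titration.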
TGFb inhibitor – qHTS for Inhibitors of TGF-b | actives 1.2% (n = 410,000) | HepG2 CAGA-GFP TGF-b/SMAD3 reporter, GFP fluorescence, 18 h; TGF-beta stimulated, 500 pg/mL final | AID 588855, 2011 | Potency, µM (top dose mostly 46.1 µM), inactives show at the highest dose activity, negative = inhibition, usual class: inhibitors; also: % is scaled to controls: 0 for no effect and ±100 for the full control effect; nearly all actives have a fitted effect of over 65% in size
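Inhibition of TGF-beta-driven CAGA-GFP reporter expression in HEPG2 cells is measured by cellular GFP fluorescence after 18 h stimulation with 500 pg/mL recombinant TGF-beta in 1% FBS medium at 37 degrees C.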
HTT ATP protect – qHTS Multiplex Assay to Identify Dual Action Probes in a Cell Model of Huntington: Cytoprotection (ATP); PC12 HTT-Q103 induced, cytoprotection, ATP luminescence, 40 h; Potency, µM (series often up to 56.4 µM), inactives show cytoprotection (ATP increase), hits mostly activators; actives 0.14% (n = 230,000); also: % of control where 0% means no effect; nearly all actives have a fitted effect of over 45% in size
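Compounds were screened for protection of PC12 cells against cell death after tebufenozide induction (100 nM final) of mutant Huntingtin exon 1 (Q103) fused to GFP.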
ATXN viability – Viability Counterscreen for Primary qHTS for Inhibitors of ATXN expression; Potency, µM (doses to about 56.7 µM), most hits filed as cytotoxic; actives 0.49% (n = 400,000); S2 cells (HEK-293 line with an ATXN2-luciferase reporter) viability, CellTiter-Fluor protease fluorescence, 24 h; AID 651635, 2014; also: nearly all actives have a fitted effect of over 40% in size
HepG2 tox – qHTS for Inhibitors of TGF-b: Cytotox Counterscreen | HepG2 CAGA-GFP viability, ATP luminescence, 18 h | Potency, µM (series often up to 46.1 µM), for the others: at the top dose activity change, negative = cytotoxicity, most hits filed as cytotoxic | actives 0.76% (n = 410,000) | AID 588856, 2011
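CellTiter-Glo luminescence gave cytotoxicity after 18 hours at 37 degrees C. The cells were HepG2 CAGA-GFP in 1% FBS DMEM, stimulated with 500 pg/mL TGF-beta after compound addition. %Activity was normalised to no-cell wells (complete cell-killing) and DMSO (no toxicity), and curves were fitted and classified.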
* hit, by the source's call; i = inactive; ? = inconclusive; nt = no result given; [ ] = dose if it differs, or a comment. A selection: hits, their analogues and other compounds. The true share with any hit is near 2.8%. Calls follow the shape of the dose curve; as a rule, active = well fitted curve in the direction sought with a large enough effect; inconclusive = small, poorly fitted or top-dose-only effect, or another doubt; inactive = no such curve, though single readings can be large; an effect the other way counts as inactive or inconclusive. Potency is read from the fitted curve at half-maximal effect.

SMILES	ATXN2 expr inh	HttQ103 aggreg	TGFb inhibitor	HTT ATP protect	ATXN viability	HepG2 tox
COc1ccc(S(=O)(=O)n2nc(OC(C)=O)cc2N)cc1	-11%	-3%[9.22 µM]	36%	7%[10 µM]	i	20%
COc1ccc2[nH]cc(C(=O)CN3CCCC(C)C3)c2c1 (stereo unspecified)	1%	2%	14%	-9%[0.074 µM]	i	-1%
Cc1ccc(S(=O)(=O)N2C(=O)/C(=C3\SC(=S)NC3=O)c3ccccc32)cc1	nt	0.79µM*	nt	nt	nt	nt
C=CC[n+]1c(/C=C2\C=Cc3cc(C)ccc3N2CC)ccc2ccccc21	nt	3.2µM*	4µM*	-125%	7.9µM*	14µM*
COc1ccc(F)c(F)c1C(=O)c1cnc(NC2CCN(S(C)(=O)=O)CC2)nc1N	2.7µM*	nt	nt	nt	nt	nt
O=C(Nc1ccccc1)Nc1cccc(C(F)(F)F)c1	-6%	22µM*	-34%	-80%	i	-26%
Nc1nc(Sc2ccc([N+](=O)[O-])c3nonc23)c2[nH]cnc2n1	14µM*	nt	?	-10%[10 µM]	nt	-50%
O=C(Cc1cccs1)N/N=C\c1ccc([N+](=O)[O-])s1	nt	?	?	-108%	?	-15%
Cc1nn(Cc2ccc(Cl)cc2)c(C)c1NC(=O)CSc1nc2c(c(C(F)(F)F)n1)CCc1ccccc1-2	?	-2%	-23%	-27%	?	0.63µM*
O=C(/C=C/c1ccc(Br)cc1)c1ccc(NC2=NCCCS2)cc1	?	1%	?	nt	32µM*	-99%
OC(c1ccccc1)(c1nc(-c2ccc(Cl)cc2)cs1)C(F)(F)F (stereo unspecified)	-2%	nt	?	nt	?	16µM*
O=C(O)C1=CC(=C(c2ccc(O)c(C(=O)O)c2)c2ccc(O)c(C(=O)O)c2)C=CC1=O	nt	nt	nt	-8%[1.9 µM]	nt	nt
CCCCNc1c(-c2ccc(OC)c(SC3CCCCC3)c2)nc2cnccn12	?	nt	?	nt	nt	11µM*
COC(=O)CC1c2ccccc2C=C(/C=C/c2ccc3c(c2)OCO3)N1C(=O)OC (stereo unspecified)	nt	nt	nt	-1%[10 µM]	nt	nt
CC(C)C[C@H]1CN([C@@H](CC(C)C)CN2CCCC2CN2C(=S)NC[C@@H]2Cc2ccc(O)cc2)C(=S)N1CCc1ccccc1 (stereo partly specified)	-24%	nt	?	nt	?	-2%
Cc1cccc(N2CCN(C(=O)c3cc(S(=O)(=O)N4CCC(C)CC4)cn3C)CC2)c1C	nt	nt	?	nt	nt	-7%
Cc1cc(C(=O)CN2C(=O)c3ccccc3S2(=O)=O)c(C)n1-c1ccccc1	4.5µM*	-32%	-6%	-108%[10 µM]	i	-4%
Cc1ccc(Nc2sc(C(=O)c3ccccc3)c(N)c2C(=O)Nc2ccc(Cl)cc2)cc1	?	nt	?	nt	?	-34%
CC(=O)Nc1cc(C(=O)N2CCN(C(=O)c3ccco3)CC2)cc2ncn(CCc3ccccn3)c12	nt	nt	nt	nt	i	nt
S=C1SCN(Cc2cccs2)CN1Cc1cccs1	nt	nt	13µM*	nt	?	-85%
CCCN(CCC)C(=O)CC(c1ccccc1)c1cc(C)ccc1O (stereo unspecified)	3%	?	?	3%	i	-42%
Cc1oc2ccc(O)c(CN3CCN(C)CC3)c2c1C(=O)Nc1cccc(C(F)(F)F)c1	-26%	nt	-13%	nt	i	-35%
Cc1cccc(N=Nc2ccc(O)c3ncccc23)c1	-28%	15%	?	nt	10µM*	-10%
CCN(CC)c1cc(C)c2cc(NC(=O)c3ccc(OC)c(OC)c3)ccc2n1	-6%	nt	?	nt	?	-83%
Cc1ccsc1-c1nc(CSCC(=O)N2CCN(c3ccccc3)CC2)c(C)o1	?	13µM*	?	10%	?	-38%
SMILES	ATXN2 expr inh	HttQ103 aggreg	TGFb inhibitor	HTT ATP protect	ATXN viability	HepG2 tox
Cc1nn(-c2ccc(Cl)cc2)c(=O)c2ccccc12	nt	-14%[9.22 µM]	-4%	-15%[10 µM]	i	-1%
COc1ccc(CNCCC(c2ccc(OC(C)C)cc2)c2ccccc2OC)cc1OC (stereo unspecified)	-27%	nt	?	nt	i	-99%
CCCn1c(CNc2ccc(Br)cc2)nc2ccccc21	0%	11µM*	?	-13%	?	-30%
Cc1sc2ccccc2[n+]1C	nt	nt	-6%	nt	nt	-9%
COC(=O)CCCC1=CC2=C(c3ccccc3)C(=O)C(C)(OC(=O)C3CCCC3)C(=O)C2=CN1CCCOC(C)C (stereo unspecified)	nt	nt	nt	-19%[10 µM]	nt	nt
CC(=O)C[C@H]1c2cc(C(F)(F)F)ccc2S(=O)(=O)N1C1CCCCC1	-5%	nt	11µM*	nt	i	-16%
Nc1nc2ccccc2n1S(=O)(=O)c1ccc([N+](=O)[O-])cc1	-2%	nt	13µM*	nt	i	-85%
O=C1C=C(N2CCOCC2)c2cccc3cccc1c23	nt	nt	6%	nt	?	-6%
COc1cc(CCN2C(=O)N[C@@H](c3ccccc3)C(C(C)=O)=C2C)cc(OC)c1OC	nt	nt	nt	4%	nt	nt
O=C(Nc1ccc(S(=O)(=O)N2CCCCC2c2cccnc2)cc1)c1ccc(Br)cc1 (stereo unspecified)	14µM*	nt	0%	nt	11µM*	-31%
CNC(=O)CN(CCN(CCN(CC(=O)[O-])CC(=O)NC)CC(=O)[O-])CC(=O)[O-].O.[Gd+3]	7%	nt	nt	nt	i	nt
COc1ccc2c(c1)O[C@@H](c1ccc3c(c1)OCO3)[C@H](OC(=O)NCCOc1ccccc1)C2=O	nt	nt	nt	13%	nt	nt
c1ccc(-c2sc3ccccc3c2-c2ccc(OCCN3CCCCC3)cc2)cc1	-8%	nt	2%	nt	i	-19%
C=CCn1c(SCC)nc2ccccc2c1=O	nt	nt	0%	nt	nt	-7%
CCN(CC)S(=O)(=O)c1cc(OC)ccc1N=Nc1ccc(O)c2ncccc12	nt	nt	?	nt	nt	-26%
COCc1cc(CN2CCN(C)CC2)c(O)c2ncccc12	?	18%	0%	-26%[10 µM]	?	-1%
Cc1cccc(NC(=S)NCCSc2ccc(Cl)cc2)c1	-19%	?	?	-141%	i	2.5µM*
CC(=O)Nc1ccc(C2=NNC(=Nc3cccc(S(=O)(=O)N(C)C)c3)SC2)cc1	nt	-12%[9.22 µM]	10µM*	?	?	-23%
CC(C)(C)c1ccc(Cn2nnc3c(=O)[nH]c(C4CCCN(C(=O)Cc5cccs5)C4)nc32)cc1 (stereo unspecified)	-18%	-18%	?	23%[10 µM]	i	-78%
Cc1cc(C)n(-c2nc(Nc3ccccc3C(F)(F)F)nc(-n3nc(C)cc3C)n2)n1	22µM*	10µM*	?	11%[1.9 µM]	?	1%
